Bioassay records (PubChem BioAssay)
PostGolgi yeast – phenotypic screen on post-Golgi transport, primary screen. post-Golgi transport phenotypic cell assay. inhibition, % at 10 µM. 98,000 tested, 0.9% active;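 also: yeast cells grown in 1536-well plates; yeast grown about 18 h at 30C before absorbance read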
CYP2C9 activ – human CYP2C9 activators, primary screen, biochemical, luminescence; Cytochrome P450 2C9 (Homo sapiens), P11712; recombinant CYP2C9, luciferin-H conversion; hits give high values; factor 1 = untreated enzyme, 0 = blocked; activation factor at 5 µM; 96,000 tested, 1.4% active; AID 1024, 2008;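 active = activation factor of 2 or more for CYP2C9 at a 5 µM dose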;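 also: 0 = sulfaphenazole-blocked wells and 1 = vehicle-only wells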
Target sequence (P11712 whole entry, looked up): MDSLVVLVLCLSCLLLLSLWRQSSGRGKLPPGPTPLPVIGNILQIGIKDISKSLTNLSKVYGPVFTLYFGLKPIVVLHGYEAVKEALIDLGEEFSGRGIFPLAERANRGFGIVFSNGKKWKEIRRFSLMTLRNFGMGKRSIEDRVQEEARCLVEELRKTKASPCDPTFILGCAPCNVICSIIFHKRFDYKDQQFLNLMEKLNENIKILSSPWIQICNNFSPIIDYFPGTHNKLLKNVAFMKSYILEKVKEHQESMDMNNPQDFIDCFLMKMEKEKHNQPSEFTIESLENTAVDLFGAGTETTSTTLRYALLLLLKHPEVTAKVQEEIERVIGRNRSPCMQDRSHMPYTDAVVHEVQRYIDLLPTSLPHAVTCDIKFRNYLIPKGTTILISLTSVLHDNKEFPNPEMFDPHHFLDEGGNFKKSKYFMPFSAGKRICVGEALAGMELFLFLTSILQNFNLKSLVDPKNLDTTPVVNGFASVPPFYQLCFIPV
CYP2C19 activ – human CYP2C19 activators, primary screen, biochemical, luminescence; Cytochrome P450 2C19 (Homo sapiens), P33261; recombinant CYP2C19, luciferin-H EGE luminescence; hits give high values; 0 = fully inhibited enzyme, 1 = untreated enzyme; activation factor at 5 µM; 96,000 tested, under 10 active;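 active = activation factor of at least 2 at 5 µM in the primary screen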;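 also: 0 = wells with 2.5 mM tranylcypromine and 1 = vehicle-only wells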
PostGolgi ctrl – growth inhibition of yeast control strain, primary screen, counter-screen for post-Golgi transport modulator project | efflux-deficient yeast background strain, growth absorbance A615, 16 h | 98,000 tested, 5% active | inhibition, % at 10 µM
CYP2C19 inh – blockers of cytochrome P450 2C19 activity – biochemical, luminescence, ADME assay, primary screen | P33261 | CYP2C19 Supersomes, luciferin-H EGE luminescence, 30 min | inhibition, % at 5 µM | 96,000 tested, 21% active;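 active = CYP2C19 inhibition above a set limit at 5 µM in the primary screen, cut at about 50% in these data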;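 also: plate controls were negative control wells for no effect and 2.5 mM tranylcypromine positive control for full effect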
CYP2C9 inh – blockers of cytochrome P450 2C9 activity – biochemical, luminescence, ADME assay, primary screen. AID 777, 2007. CYP2C9 Supersomes, luciferin-H conversion. inhibition, % at 5 µM. 96,000 tested, 20% active;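 active = blocking of liver enzyme CYP2C9 beyond about 50% at 5 µM, limit read from the data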
Numbers without * were called inactive. In the library only some 32% were active in any assay of this set; here they are far more common. Rule as the data show it, unless noted: active = inhibition above about 30%; inactive = the rest.

SMILES	PostGolgi yeast	CYP2C9 activ	CYP2C19 activ	PostGolgi ctrl	CYP2C19 inh	CYP2C9 inh
CC(C)Oc1cc(O)c2c(=O)c(-c3ccc(O)cc3)coc2c1	0.4	0	1.1	18.4	-9.0	96.5*
COc1cc2c(C#N)c(N3CCc4ccccc4C3)nc(N)c2c(N)n1	27.4	0.2	0.2	76.8*	80.7*	85.0*
c1ccc(Cn2ncc3ccccc32)cc1	-4.4	0.9	0.8	-0.4	24.4	6.0
Cc1ccc(C)c2[nH]c(=O)c(C(c3nnnn3CCc3ccccc3)N3CCOCC3)cc12 (stereo not given)	17.9	0.8	0.8	4.2	21.8	19.6
CCCc1nc2sc3ccccc3c(=O)c2c(=O)n1Cc1ccco1	13.9	1	1.1	-4.7	-6.9	-2.5
CCCCN(CCCC)CP(=O)(c1ccccc1)c1ccccc1	15.8	0.8	0.8	16.3	23.1	19.9
O=C(c1ccccc1Oc1ccccc1)N1CCN(c2ccccc2F)CC1	-2.4	0.1	0.2	32.7*	78.8*	90.1*
N#Cc1nc(COc2cccc(Cl)c2)oc1N1CCN(c2ccccc2)CC1	-6.0	0.4	0.5	21.8	49.5	57.0*
CC1CCN(C(=O)c2cc(-c3ccccc3O)on2)CC1	-9.6	1.2	0.3	34.9*	67.3*	-19.4
Cc1cc(C)n(CCCNC(=O)c2ccc(S(=O)(=O)NCc3ccco3)cc2)n1	-7.4	0.5	0.9	5.5	10.4	50.2*
CCOC(=O)c1c2ccc(OCC(=O)N/N=C/c3ccc(Cl)cc3)cc2n2ccccc12	8.1	0.6	0.9	7.5	9.1	39.2
N#CCCN(C1CCCCC1)S(=O)(=O)CCOc1ccccc1	8.1	0.7	0.6	4.2	36.2	25.8
COC(=O)c1[nH]c2ccccc2c1NC(=O)C(C)N1CCN(C(=O)c2ccco2)CC1 (stereo not given)	-4.4	0.7	0.9	12.5	11.3	25.4
Clc1ccc(NC2(c3nnnn3C3CCCCC3)CCCCC2)cc1	2.8	1.1	1	20.0	0.9	-9.3
Cc1nnc(NC(=O)CSc2nnc(Cc3ccccc3)n2Cc2ccccc2)s1	1.8	0.7	1	3.8	4.7	26.0
C=CCOc1ccc(/C=C/C(C)=N\O)cc1	-0.3	0.8	0.8	2.5	15.2	23.1
CCCn1cc(SCC(=O)Nc2ccc3c(c2)OCO3)c2ccccc21	-0.4	0.2	0.3	20.3	74.3*	76.7*
COc1cc(/C=C(/C#N)c2nc3ccccc3[nH]2)ccc1Oc1ncccc1[N+](=O)[O-]	1.1	0.3	0.4	-7.3	62.4*	66.0*
CCCCn1c(C(C)NC(=O)c2cccs2)nc2ccccc21 (stereo not given)	3.3	0.6	0.8	17.5	21.6	44.5
COC(=O)Cc1[nH]nc2c1C1(C(=O)N(Cc3ccccc3)c3ccccc31)C(C#N)=C(N)O2 (stereo not given)	-2.5	0.4	0.4	7.3	64.5*	60.8*
Cc1cc(=O)oc(C)c1C(=O)Nc1ccc(Cl)cn1	3.0	1.2	1.2	10.3	-16.6	-17.7
Cc1ccc2nc(N3CCN(Cc4ccc(F)cc4)C3=O)c(C)cc2c1	-6.4	1	0.7	11.7	25.6	-3.2
CCCCn1c(=O)n(C)c(=O)c2c(C(F)(F)F)cc(-c3ccncc3)nc21	13.8	0.5	0.3	15.5	72.9*	47.5
O=c1c(Cl)c(N2CCCCC2)cnn1-c1nc2ccccc2[nH]1	-21.1	0.8	0.4	-3.0	62.3*	23.5
CCCCn1c(CCn2nc(C)c(Br)c2C)n[nH]c1=S	-6.1	0.5	0.1	4.9	89.9*	49.0
Cc1cccc(C(=O)Nc2nc(C)c(C(=O)Nc3ccc4c(c3)CCC4)s2)c1	-0.5	0.4	0.8	17.4	23.5	57.7*
Cc1ccc2c(c1)nnn2C1CCN(CC(=O)c2ccc(Cl)cc2)CC1	-6.2	1	0.9	-12.4	13.8	0.3
O=C(Nc1ccc2c(c1)OCO2)Oc1ccccc1	1.1	1	0.4	27.4	62.2*	1.5
